Screening results deposited in PubChem BioAssay by National Center for Advancing Translational Sciences (NCATS).
IL-1B inflam inh: inhibitors of inflammasome signaling (IL-1 beta secretion); THP-1 LPS/ATP IL-1B secretion, AlphaLISA, 16 h; stronger effect = lower value; activity change, % at 57.5 µM; 360,000 compounds, 4.7% hits; AID 743279; in the data active = activity change below about -50%; inconclusive = mostly about -30% to -49%
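Secreted IL-1B measured by AlphaLISA bead assay after 16 h compound exposure of THP-1 cells; compounds (final up to 57.5 uM) added 1 h before LPS (250 ng/mL) and ATP (1.25 mM) stimulation; lower signal means less secretion.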
TGFb inhibitor: blocks TGF-b signaling | 410,000 compounds, 1.2% hits | HepG2 CAGA-GFP TGF-b/SMAD3 reporter, GFP fluorescence, 18 h; TGF-beta stimulated, 500 pg/mL final | Potency, µM (titrated, usually from 46.1 µM), usual class: inhibitors; note: nearly all actives have a fitted effect of over 65% in size
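Read-out: total well GFP (ex488/em500-530) summed from mean per-cell fluorescence. Cells: HEPG2 CAGA-GFP, 1% FBS DMEM, 18 h at 37 degrees C with 500 pg/mL final TGF-beta. Unstimulated wells served as the full-inhibition control; stimulated DMSO wells = 0%.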
TDP1 cell noCPT: qHTS for Inhibitors of human tyrosyl-DNA phosphodiesterase 1 (TDP1): qHTS in cells in absence of CPT; DT40 Tdp1-/- hTDP1 cells, no CPT, ATP luminescence, 48 h; Potency, µM (top dose mostly 46.2 µM), hits mostly inhibitors; 420,000 compounds, 15% hits; AID 686978, 2013; note: nearly all actives have a fitted effect of over 55% in size
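Seeded 400 DT40-hTDP1 cells/well (vehicle DMSO, no 20 nM CPT); pinned compounds; ≥48 hr at 37 °C; CellTiter-Glo luminescence as viability measure.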
TDP1 block: blocks human tyrosyl-DNA phosphodiesterase 1; Q9NUW8; recombinant TDP1, AlphaScreen DNA substrate cleavage; Potency, µM (titrated, usually from 130 µM), actives largely listed as inhibitors; 350,000 compounds, 0.28% hits; AID 485290; note: nearly all actives have a fitted effect of over 40% in size
Target sequence (Q9NUW8 whole entry, looked up): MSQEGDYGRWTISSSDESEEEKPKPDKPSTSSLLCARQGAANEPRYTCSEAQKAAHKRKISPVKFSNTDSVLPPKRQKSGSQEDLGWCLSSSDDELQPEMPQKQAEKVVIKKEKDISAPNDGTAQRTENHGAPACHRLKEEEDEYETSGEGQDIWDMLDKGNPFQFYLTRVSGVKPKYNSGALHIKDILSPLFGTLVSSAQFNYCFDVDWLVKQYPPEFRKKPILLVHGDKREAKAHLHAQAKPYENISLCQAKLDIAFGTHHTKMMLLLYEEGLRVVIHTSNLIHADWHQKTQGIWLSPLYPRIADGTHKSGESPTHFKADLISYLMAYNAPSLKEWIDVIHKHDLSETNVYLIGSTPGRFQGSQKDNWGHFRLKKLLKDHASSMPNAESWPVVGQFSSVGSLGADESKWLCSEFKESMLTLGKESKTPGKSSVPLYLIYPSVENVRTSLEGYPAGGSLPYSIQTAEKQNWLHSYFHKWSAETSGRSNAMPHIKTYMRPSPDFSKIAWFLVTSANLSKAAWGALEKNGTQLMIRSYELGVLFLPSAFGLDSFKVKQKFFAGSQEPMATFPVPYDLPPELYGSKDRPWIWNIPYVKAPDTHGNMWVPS
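Here, a 5' biotin and 3' phosphotyrosine-FITC DNA oligonucleotide reports Tdp1 activity: intact substrate bridges AlphaScreen beads, while cleavage leaves a 3' phosphate and drops signal. All incubations at room temperature.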
DT40 TDP1 CPT: DT40-hTDP1 cell growth loss with CPT; chicken DT40 Tdp1-/-;hTDP1 cells + 20 nM CPT, ATP luminescence, 48 h; Potency, µM (doses to about 46.2 µM), actives largely listed as inhibitors; 420,000 compounds, 12% hits; AID 686979; note: nearly all actives have a fitted effect of over 55% in size
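Cell growth measured by CellTiter-Glo luminescence after a minimum 48 h, 37 C compound exposure with 20 nM CPT in Tdp1-knockout DT40 cells stably expressing hTDP1, seeded 400/well; qHTS titration format.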
HepG2 viability: HepG2 cytotoxicity, counter-screen for TGF-b inhibitors; HepG2 CAGA-GFP viability, ATP luminescence, 18 h; AID 588856; Potency, µM (top dose mostly 46.1 µM), hits mostly cytotoxic; 410,000 compounds, 0.76% hits
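CellTiter-Glo luminescence gave cytotoxicity after 18 hours at 37 degrees C. The cells were HepG2 CAGA-GFP in 1% FBS DMEM, stimulated with 500 pg/mL TGF-beta after compound addition. %Activity was normalised to no-cell wells (complete cell-killing) and DMSO (no toxicity), and curves were fitted and classified.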
Each line names hits and unclear results; the compound was inactive in the other large screens. Hits are enriched below; roughly 19% of the tested compounds scored in any of these assays. Unless noted, calls come from the whole dose curve; as a rule, active = well fitted curve in the direction sought with a large enough effect; inconclusive = small, poorly fitted or top-dose-only effect, or another doubt; inactive = no such curve, though single readings can be large; an effect the other way counts as inactive or inconclusive.

Cc1[nH]c2ccccc2c1C1(O)C(=O)N(C(C)C)c2ccccc21 (stereo not drawn)	none
COc1ccc(N2C(=O)NC3CC2(C)Oc2ccc(Cl)cc23)cc1OC (stereo not drawn)	TDP1 cell noCPT inconclusive, DT40 TDP1 CPT 23µM
CCOC(=O)/C(C#N)=C/c1cc2ccccc2nc1Cl	TDP1 cell noCPT 3.98µM, DT40 TDP1 CPT 2.82µM
CC(=C/C(=O)O)/C=C/c1ccc([N+](=O)[O-])cc1	none
CC(=O)c1c(N)[nH]c(-c2ccccc2)nc1=S	TDP1 cell noCPT 6.5µM, DT40 TDP1 CPT 6.5µM
CCC(C(=O)Nc1cc(Cl)ccc1OC)n1nc(-c2ccccc2)ccc1=O (stereo not drawn)	TGFb inhibitor inconclusive, TDP1 cell noCPT inconclusive, DT40 TDP1 CPT inconclusive (no result: IL-1B inflam inh)
CCN(CC)S(=O)(=O)c1ccc(Br)c(OC)c1	TDP1 cell noCPT inconclusive
Cc1ccc(Cc2ccccc2C(=O)O)cc1	TGFb inhibitor inconclusive (no result: TDP1 block)
COc1cc2c(cc1NS(=O)(=O)c1cccc(C#N)c1)n(C)c(=O)n2C	TDP1 cell noCPT inconclusive, DT40 TDP1 CPT 21µM (no result: IL-1B inflam inh)
O=C1c2oc3ccccc3c(=O)c2C(c2cccc(Cl)c2)N1c1ccccn1 (stereo not drawn)	TDP1 cell noCPT inconclusive (no result: IL-1B inflam inh)
CCc1ccc2c(c1)-c1ccccc1S(=O)(=O)N2CC(=O)N1CCCCC1	TDP1 cell noCPT inconclusive, DT40 TDP1 CPT inconclusive (no result: IL-1B inflam inh)
CCCn1c(NC(=O)C2CCN(S(=O)(=O)c3cccs3)CC2)nc2ccccc21	IL-1B inflam inh inconclusive, TGFb inhibitor inconclusive, TDP1 cell noCPT 16µM, DT40 TDP1 CPT 15µM
Nc1ccc([N+](=O)[O-])cc1C(=O)NNC(=O)c1ccco1	TGFb inhibitor inconclusive (no result: TDP1 block)
Cc1c(NS(=O)(=O)c2ccc(N)cc2)c(=O)n(-c2ccccc2)n1C	none (no result: TDP1 block)
COc1ccc(CN(C)C(=O)C(Cc2ccccc2)NC(=O)c2ccccc2)c(OC)c1 (stereo not drawn)	TDP1 cell noCPT 20.6µM, DT40 TDP1 CPT inconclusive (no result: TDP1 block)
Cc1ccc(NC(=O)c2c(Nc3ccccc3C)sc(C(=O)c3ccccc3)c2N)cc1	TGFb inhibitor inconclusive, TDP1 cell noCPT 5.8µM, DT40 TDP1 CPT inconclusive (no result: IL-1B inflam inh)
CCCCCCCC/C=C\CCCCCCCC(=O)N[C@@H](CO)Cc1ccc(O)cc1	TDP1 cell noCPT 11µM, DT40 TDP1 CPT 12µM (no result: IL-1B inflam inh, TGFb inhibitor, HepG2 viability)
CCn1c(=O)c2sccc2n2c(CCCC(=O)N3CCN(c4cccc(Cl)c4)CC3)nnc12	TDP1 cell noCPT 16µM, DT40 TDP1 CPT 18µM (no result: IL-1B inflam inh)
CCCn1c(Nc2nc3ccccc3n2C)nc2ccccc21	IL-1B inflam inh -99, TDP1 cell noCPT inconclusive, HepG2 viability 7.1µM
CCC(=O)NC(Cc1ccccc1)c1nc2ccccc2[nH]1 (stereo not drawn)	none
COc1ccc2nc(NC(=O)c3nc(SC(C)C)ncc3Cl)sc2c1	none (no result: IL-1B inflam inh)
O=C(C(Cc1ccccc1)n1cccc1)N1CCN(c2ccccc2)CC1 (stereo not drawn)	TDP1 cell noCPT 25.9µM, DT40 TDP1 CPT 23.1µM
CC(C)(C)NCCOCCOc1ccccc1-c1ccccc1	TDP1 cell noCPT inconclusive, DT40 TDP1 CPT 12µM
CC(NC(=O)CSc1cccc(C(F)(F)F)c1)c1ccccc1 (stereo not drawn)	TDP1 cell noCPT inconclusive, DT40 TDP1 CPT inconclusive
COc1cc(C(=O)N2CCNC(=O)C2CC(=O)Nc2ccc(C)c(C)c2)cc(OC)c1OC (stereo not drawn)	none (no result: IL-1B inflam inh)
